Data published in PubChem BioAssay (NCI).
Compounds without any hit were thinned out: in the full panel of roughly 83,000, 20% have a hit.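 Growth was measured after 48 h exposure to one concentration of compound in 96-well plates. Values under 10 count as active.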 Activity calls are given as the source filed them.

What was measured:
Test in all cases: NCI-60 one-dose screen, 48 h (100 = growth as untreated, 0 = no growth, -100 = all killed)
Conditions in all cases: 10 µM unless noted
[1] = test system: DU-145 prostate
[2] = test system: K-562 leukemia
[3] = test system: MALME-3M melanoma
[4] = test system: MDA-MB-231 breast
[5] = test system: RXF 393 renal
[6] = test system: SF-268 CNS
[7] = test system: SF-295 CNS
[8] = test system: SF-539 CNS
[9] = test system: UACC-257 melanoma
[10] = test system: M14 melanoma
[11] = test system: HCT-15 colon
[12] = test system: HT29 colon
[13] = test system: SNB-75 CNS
[14] = test system: SNB-19 CNS
[15] = test system: U251 CNS
[16] = test system: PC-3 prostate
[17] = test system: SK-MEL-5 melanoma
[18] = test system: UACC-62 melanoma
[19] = test system: LOX IMVI melanoma
[20] = test system: SK-MEL-28 melanoma

Measured: growth

Cc1cc(N2CCCCCC2)nc(N2CCN(CC(=O)Nc3ccc4c(ccn4Cc4ccccc4)c3)CC2)n1
active: [5] 6.02% | [12] 6.45%
inactive: [1] 70.7% | [2] 12.1% | [3] 50.9% | [4] 54.6% | [6] 71.2% | [7] 20.4% | [8] 55.7% | [9] 61.3% | [10] 15.6% | [11] 30.8% | [13] 69.6% | [14] 67.3% | [15] 39.2% | [16] 29% | [17] 46.9% | [18] 49.2% | [19] 44.1% | [20] 51.8%

C=C(C)[C@@H]1CC[C@]2(C(=O)NCCCN)CC[C@]3(C)[C@H](CC[C@@H]4[C@@]5(C)CC[C@H](O)C(C)(C)[C@@H]5CC[C@]43C)[C@@H]12
active: [1] -100% [100 µM] | [2] 1.1% [100 µM] | [3] -18.8% [100 µM] | [4] -47.8% [100 µM] | [5] -42.3% [100 µM] | [6] -16.9% [100 µM] | [7] -26.4% [100 µM] | [8] -36.2% [100 µM] | [9] -46.7% [100 µM] | [10] 5.07% [100 µM] | [11] -22.1% [100 µM] | [12] 3.9% [100 µM] | [13] -51.6% [100 µM] | [14] -29.5% [100 µM] | [15] -13.8% [100 µM] | [16] -53.8% [100 µM] | [17] -23.9% [100 µM] | [18] -22.6% [100 µM] | [19] 1.37% [100 µM] | [20] -31.4% [100 µM]

CCN(CC)c1ccc2cc(C(Nc3ccc(Br)c(C(F)(F)F)c3)c3nnnn3C(C)(C)C)c(=O)oc2c1 (stereo not given)
inactive: [1] 103% | [2] 88.2% | [3] 88% | [4] 86.9% | [5] 82.9% | [6] 85.3% | [7] 103% | [8] 101% | [9] 93.3% | [10] 103% | [11] 94.8% | [12] 85.9% | [13] 67.7% | [14] 86.1% | [15] 86.6% | [16] 79.7% | [17] 84.7% | [18] 88.8% | [19] 98% | [20] 104%

Cc1nc(-c2ccccc2)sc1CC#N
inactive: [1] 116% | [2] 94.2% | [3] 128% | [4] 116% | [5] 118% | [6] 106% | [7] 101% | [8] 111% | [9] 123% | [10] 125% | [11] 102% | [12] 105% | [13] 113% | [14] 103% | [15] 100% | [16] 108% | [17] 107% | [18] 106% | [19] 102% | [20] 120%

O=C(Nc1ccc(Cl)c(C(F)(F)F)c1)Nc1ccc(-c2cccnc2)cc1N1CCC(CO)CC1
active: [4] -17.5% | [12] 9.16%
inactive: [1] 53.2% | [2] 15.1% | [3] 43.1% | [5] 26.2% | [6] 47.6% | [7] 17.8% | [8] 18.9% | [9] 40.2% | [10] 24.1% | [11] 14.8% | [13] 85.4% | [14] 29.1% | [15] 21% | [16] 12.4% | [17] 11.3% | [18] 37% | [19] 26.6% | [20] 32.3%

CN(Cc1cccc(C(F)(F)F)c1)C(=O)[C@@H](CC(=O)N1CCC(N2CCCCC2)CC1)N1C(=O)[C@@H](N2C(=O)OC[C@@H]2c2ccccc2)[C@H]1/C=C/c1ccccc1
inactive: [1] 103% | [2] 65.7% | [3] 96.8% | [4] 55.7% | [5] 76.3% | [6] 77.8% | [7] 90.8% | [8] 81.9% | [9] 88.9% | [10] 98.7% | [11] 94.1% | [12] 86.6% | [13] 81.3% | [14] 81% | [15] 67.1% | [16] 67.1% | [17] 34.5% | [18] 96.2% | [19] 69.2% | [20] 93.3%

Cc1c(Cn2cc(COc3ccc(Br)cc3)nn2)c(C)c(Cn2cc(COc3ccc(Br)cc3)nn2)c(C)c1Cn1cc(COc2ccc(Br)cc2)nn1
inactive: [1] 104% | [2] 103% | [3] 89.1% | [4] 89.7% | [5] 102% | [6] 97% | [7] 89.6% | [8] 96% | [9] 80.2% | [10] 97.7% | [11] 104% | [12] 92.4% | [13] 81.1% | [14] 89.7% | [15] 91.3% | [16] 87.9% | [17] 98.4% | [18] 76.9% | [19] 35% | [20] 94.1%

CC1Cc2c(Cl)ncnc2N(C)c2ccc(Cl)cc21 (stereo not given)
inactive: [1] 40.9% | [2] 14.7% | [3] 22.6% | [6] 18.8% | [7] 20.2% | [8] 28.1% | [10] 11.1% | [13] 50.1% | [14] 25.2% | [15] 18.8% | [16] 13.9% | [18] 11.8% | [20] 20.6%
active: [4] -39.8% | [5] 0.883% | [9] 4.86% | [11] 6.68% | [12] -0.897% | [17] -86.9% | [19] -69.3%

CCOc1cc(NC(=O)c2ccccc2)c(OCC)cc1N
inactive: [1] 110% | [2] 113% | [3] 147% | [4] 104% | [5] 117% | [6] 106% | [7] 121% | [8] 112% | [9] 118% | [10] 116% | [11] 111% | [12] 121% | [13] 106% | [14] 105% | [15] 106% | [16] 104% | [17] 107% | [18] 106% | [19] 100% | [20] 118%

CCN(CC)CC(C)Nc1ccc(C)c2sc3ccccc3c(=O)c12 (stereo not given)
inactive: [1] 82% | [2] 44.2% | [3] 65.2% | [4] 28.7% | [5] 39.5% | [6] 58.9% | [7] 76.2% | [8] 44.2% | [11] 32.5% | [12] 26.8% | [13] 40.3% | [14] 53.8% | [15] 37.4% | [16] 47.6% | [19] 23.3% | [20] 38.9%
active: [9] 0.527% | [10] 3.81% | [17] -68.1% | [18] 3.87%

COc1ccc(C=C2c3ccccc3-c3ccccc32)cc1
inactive: [1] 84.6% | [2] 18.8% | [3] 63.5% | [4] 59.2% | [5] 54.5% | [6] 53.8% | [7] 31.7% | [8] 43.7% | [9] 52.3% | [10] 30% | [11] 25.8% | [12] 13.7% | [13] 43.3% | [14] 51.4% | [15] 34.8% | [16] 63.6% | [17] 60.3% | [18] 23.6% | [19] 41.3% | [20] 64.9%

CC1Cc2c(ncnc2-n2cnc3ccccc32)N(C)c2ccccc21 (stereo not given)
inactive: [1] 50.3% | [2] 15.5% | [3] 64.5% | [4] 29.4% | [5] 34% | [6] 49% | [7] 18.9% | [8] 17% | [9] 53.1% | [10] 12.9% | [11] 21.6% | [13] 43% | [14] 31.5% | [15] 23.7% | [16] 25.6% | [17] 20.8% | [18] 30.9% | [19] 44.9% | [20] 70.4%
active: [12] 0.852%

COc1ccc(-c2cc(-c3ccc(OC)c(OC)c3)nc(SCCCCCC(=O)NO)n2)cc1
inactive: [1] 58.8% | [2] 26.1% | [3] 19.4% | [4] 42.2% | [5] 42.1% | [6] 82.3% | [7] 72.9% | [8] 55.4% | [9] 41.8% | [10] 47.7% | [11] 96.5% | [12] 31.3% | [13] 46.2% | [14] 65.8% | [15] 38.3% | [16] 64.5% | [17] 31.9% | [18] 24% | [19] 56.9% | [20] 35.5%

O=C(CSc1nccc(Nc2ccc(S(=O)(=O)Nc3ccccn3)cc2)n1)c1ccc(Cl)cc1
inactive: [1] 103% | [2] 86.6% | [3] 112% | [4] 85.8% | [5] 106% | [6] 95.1% | [7] 98.2% | [8] 95.3% | [9] 91.3% | [10] 107% | [11] 99.9% | [12] 107% | [13] 101% | [14] 97.1% | [15] 93.9% | [16] 84.3% | [17] 70.8% | [18] 82.4% | [19] 87.6% | [20] 118%
